hgDAF-12 ag: activates the H. glycines DAF-12 receptor ligand-binding domain | HEK293 GAL4-hgDAF12 UAS-luciferase reporter, agonist luminescence; normalized to butyrate control | activation, % at 6.8 µM | hit rate 1.8% among 370,000;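 active = activation above a cutoff set at the mean of all screened compounds plus 3 SD, cut at about 10% in these data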
DAX1 inh-1: inhibits human nuclear receptor DAX1. P51843. HEK293 Gal4-DAX1 luciferase reporter, luminescence. inhibition, % at 6.75 µM. hit rate 0.99% among 340,000. AID 504766;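 active = inhibition above the mean over all tested compounds plus 3 SD, cut at about 4.2% in these data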;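 note: inhibition shows as a rise in luminescence from relieved DAX1 repression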
Target sequence (P51843 207-470 limits assumed): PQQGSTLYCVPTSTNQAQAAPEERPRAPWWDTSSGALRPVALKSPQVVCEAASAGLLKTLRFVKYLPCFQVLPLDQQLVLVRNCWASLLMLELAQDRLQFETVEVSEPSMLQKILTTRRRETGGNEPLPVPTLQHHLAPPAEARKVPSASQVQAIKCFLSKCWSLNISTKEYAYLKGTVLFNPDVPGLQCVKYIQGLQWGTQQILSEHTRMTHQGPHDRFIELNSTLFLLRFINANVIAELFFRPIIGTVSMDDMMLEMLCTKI
ssDAF-12 act: activates DAF-12 receptor from parasite S. stercoralis | HEK293 ssDAF-12/GRIP1 lit1-tk-luc reporter, luminescence; % of 3 µM dafachronic acid response | hit rate 1% among 370,000 | AID 652126 | activation, % at 6.8 µM;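 active = activation above the mean over all tested compounds plus 3 SD, cut at about 0.9% in these data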
DAX1 inh-2: blocks DAX1 repression of SF-1 activated StAR promoter. HEK293T StAR-luciferase reporter, SF-1/DAX-1 repression relief. inhibition, % at 6.8 µM. hit rate 1.1% among 370,000. AID 652010;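 active = inhibition above the mean over all tested compounds plus 3 SD, cut at about 3.6% in these data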;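 note: higher inhibition means more luminescence from relief of DAX-1 repression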
hcDAF12 agonist: H. contortus DAF-12 activation, primary screen; AID 652067; hit rate 1.4% among 370,000; activation, % at 6.8 µM; HEK293 hcDAF-12 lit1-tk-luc reporter, luminescence; 0% DMSO, 100% Δ7-dafachronic acid;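 active = activation above the mean of all tested compounds plus 3 SD, cut at about 5.5% in these data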
Hits are given with their value; n = inactive; x = no result shown. Most compounds without a hit are left out; they make up all but 4.1% or so of the library.

SMILES | hgDAF-12 ag | DAX1 inh-1 | ssDAF-12 act | DAX1 inh-2 | hcDAF12 agonist
COC(=O)[C@]12C[C@H](CC(=O)NCCCN3CCCC3=O)C(=O)N(Cc3ccco3)C1=C[C@H](C(C)C)O[C@@H]2C1CC1 | n | x | n | n | n
CCOC(=O)[C@]12CCCC3=C1N(CCC3)C(=O)[C@@H](CC(=O)NCC1CCCCC1)C2 | n | x | n | n | n
O=C(Cc1nnc(NC(=O)Nc2ccc(F)cc2)s1)Nc1ccccc1 | n | n | 1.1 | n | n
O=C1c2ccccc2NC(c2ccc3c(c2)OCCO3)N1c1ccc2c(c1)OCCO2 (stereo unspecified) | 11.8 | n | n | n | n
CCOc1ccc2ccccc2c1CNc1nnnn1CC | n | 4.9 | n | n | n
Cc1ccc(/C=[N+](\[O-])c2ccc(N(C)C)cc2)c2nsnc12 | n | n | n | n | n
Cc1ccccc1OCCN1C(=O)c2ccccc2C1=O | n | n | n | n | n
COc1ccc(CCC(=O)Nc2ncc(C)s2)cc1 | n | n | 2.2 | n | n
COc1ccccc1-n1cc(-c2ccc(Cl)cc2)[nH]c1=O | n | n | n | n | 6.4
COc1ccc(/C=N/NC(=O)CN2CCSCC2)cc1C | n | n | n | n | n
O=[N+]([O-])c1ccccc1-c1ccc(C(=S)N2CCN(c3ccccc3)CC2)o1 | n | n | 1.7 | n | n
COc1cccc(/C=C/C(=O)OCC(=O)Nc2ccc3c(c2)OCO3)c1 | n | 6.4 | n | n | n
CC(=O)c1ccc(-c2cccc(-c3cc(=O)oc4ccc(C(C)(C)C)cc34)c2)cc1 | n | n | n | n | n
O=C(N/N=C/c1cc2c(cc1[N+](=O)[O-])OCO2)c1ccc2c(c1)OCO2 | n | n | n | n | n
O=C(Cn1cnc2ccccc2c1=O)c1ccc(Br)cc1 | 12.1 | n | n | n | n
Nc1ccc(O)c([N+](=O)[O-])c1 | n | n | n | n | n
Cc1ccc(NC(=O)N2CCCC2)cc1Cl | n | n | n | n | n
CCOC(=O)N1CCN(C(=O)CCn2nc(-c3ccccc3)ccc2=O)CC1 | n | 4.8 | n | n | n
c1ccc2c(Nc3nnc(-c4ccncc4)s3)cccc2c1 | 10 | n | n | n | n
Fc1cccc(NCc2cn3ccccc3n2)c1 | 11 | n | n | n | n
Cc1nc(Nc2ccc(Cl)cc2)c2oc3ccccc3c2n1 | n | n | n | n | n
O=C(COc1ccccc1)NCC(=O)NC1=NCCS1 | n | n | n | n | n
CC[C@@H](CCCCCCCn1ccc2ccccc21)CCC(=O)N(c1ccccc1)c1ccccc1 | n | x | n | n | n
Cc1ccc2oc(C(=O)N(C)Cc3ccon3)c(C)c2c1 | n | n | n | n | 6.5
Cc1ccc(NC(=O)CSc2nnc(-c3cccnc3)n2-c2ccc(C)cc2)cc1 | n | n | n | n | n
SMILES | hgDAF-12 ag | DAX1 inh-1 | ssDAF-12 act | DAX1 inh-2 | hcDAF12 agonist
O=C1c2ccccc2-c2nnc(-c3ccc(O)cc3)cc21 | 11 | n | n | n | 5.9
Cc1ccc(NC(=O)C(=O)NCC2CCCO2)cc1C (stereo unspecified) | n | 5.8 | n | n | n
CCCc1cc(C(=O)Nc2cc(Cl)ccc2O)no1 | 11 | n | n | n | 5.6
Cc1ccc(/C=C/C(=O)Nc2ccc(N(C)C)cc2)o1 | n | n | 1.6 | n | n
C[C@H]1COc2cc(Br)ccc2S(=O)(=O)N1Cc1cn(Cc2ccc(Cl)cc2)nn1 | n | x | n | n | n
C[C@@H]1C[C@H]2[C@@H](Cc3ccccc3)C(=O)N3[C@H](c4ccccc4)[C@H](C)C[C@H]3[C@@H](Cc3ccccc3)C(=O)N2[C@@H]1c1ccccc1 | n | x | n | n | n
CC(C)(C)NC(=S)NNC(=O)c1ccc2ncccc2c1 | 11 | n | n | 3.8 | n
O=C(Cn1cnc2ccccc2c1=O)c1ccc(Cl)cc1 | 11.1 | n | n | n | n
CC1(C(=O)NS(=O)(=O)c2cccc(C#N)c2)CCN1C(=O)Cc1ccc(Cl)cc1Cl (stereo unspecified) | n | x | n | n | n
CC(=O)Nc1ccc(S(=O)(=O)Nc2nc3ccccc3nc2Nc2ccc(S(N)(=O)=O)cc2)cc1 | n | n | n | n | n
COCc1c(C(=O)Nc2ccc(Cl)cc2F)oc2ccccc12 | n | n | n | n | n
CCOc1ccc(CCNC(=O)c2cc3ccsc3n2C)cc1OCC | n | x | n | n | n
Cc1cccc2c1cnn2C(=O)CCC(=O)NCC(C)c1ccccc1 (stereo unspecified) | n | n | n | n | n
